The record followed here is PubChem BioAssay AID2289 (National Center for Advancing Translational Sciences (NCATS), 2010).

The campaign covered roughly 340,000 compounds. About 3,300 (0.97%) were called active. Roughly 9% stayed inconclusive and do not appear here. The call rests on the fitted dose curve; in most records, active means well fitted inhibition curve with a large enough effect; inconclusive means small, poorly fitted or top-dose-only effect, or effect the other way; inactive means flat fitted curve, though single readings scatter. Some of the results follow.
Potency means the concentration at half of the fitted maximal effect.

This experiment can be described thus: qHTS Assay for Modulators of miRNAs and/or Inhibitors of miR-21. Further: nearly all actives have a fitted effect of over 55% in size. The conditions noted are these: HeLa miR-21-FLuc reporter, luciferase luminescence, 48 h; actives lower the signal. From the text:
MLSCN Grant: 1 R21 NS059478-01 Assay Provider: Qihong Huang, The Wistar Institute NCGC Assay Overview: MicroRNAs (miRNAs) are endogenously encoded small (~20-25 nucleotides), nonprotein-coding RNAs that are involved in post-transcriptional repression of target messenger RNAs (mRNAs) (Le and Hannon, 2004). Estimated to be involved in the regulation of 30% of all protein-coding mRNAs (Filipowicz et al., 2008), miRNAs play a significant role in many biological processes including cellular differentiation and tissue development (Ghildiyal and Zamore, 2009).
NCGC Assay Protocol Summary: Reagents: HeLa cells stably expressing firefly luciferase (FLuc) under the control of a CMV promoter (upstream) and a miR-21 binding sequence directly downstream of the gene. These cells endogenously express miR-21. Control compounds used were compound C3 (provided by collaborator), N6-phenyladenosine (MP Biomedicals, 0215379625), and DMSO. Assay Summary: 6uL of HeLa miR-21-FLuc cells in assay buffer (DMEM, Invitrogen #21063-029; 10% FBS, HyClone #SH30071.03) were dispensed at 2000cells/well (3.3 x 10^5 cells/mL) into Greiner solid-white TC-treated 1536-well plates using a Multidrop Combi (Thermo Fisher Scientific). Plates were incubated for one hour at 37 degree Celsius, 95% humidity, 5% CO2. These assay plates were then treated with 23nL of compound or DMSO using a Kalypsys pin tool, which allows for delivery of a 24-point titration of each compound to the assay plate, with a final compound concentration ranging from approximately 40uM to 5pM. Assay plates were then incubated for 48 hours. After incubation, plates were allowed to come to RT for one hour prior to delivery of 3uL of 3X luciferase detection reagent. After a 15 minute incubation to allow for cell lysis, luciferase activity was measured using a ViewLux CCD imager (PerkinElmer), with an average exposure time of 2-12 seconds. Keywords: NIH Roadmap, MLPCN, MLSMR, qHTS, miR-21, microRNA, firefly luciferase, FLuc.
Background: qHTS replaces the single test concentration by a dilution series.
Regarding `c1ccc2c(CN3CCCCCC3)c[nH]c2c1`, the Potency is 2.93 µM (active). In the case of `Cc1cccc(N=Nc2ccc(N(C)C)cc2)c1`, the Potency is 2.93 µM (active).

As to `Cc1ccc(NC(=O)O/N=C/c2cccc([N+](=O)[O-])c2)cc1`, the Potency is 16.5 µM (active). In the case of `Cc1cc(C(=O)Nc2ccc3c(c2)OCCO3)nn1C(C)(C)C` it was 5.85 µM (active). `CN1C(=O)/C(=C/c2ccc(N3CCCCCC3)o2)C(=O)NC1=S`: the Potency was 0.826 µM (active). Consider `CCN(CC)c1ccc(/C=C2\C(=O)NC(=S)N(C)C2=O)o1`, for which the Potency is 1.31 µM (active). Take `Cc1ccc(NN=C2C(=O)OC(C)(C)OC2=O)c(C)c1`: the Potency was 11.7 µM (active). Take `O=c1c2ccccc2[nH]c(=S)n1-c1ccc2c(c1)OCCO2`: the Potency was 7.36 µM (active). `COc1ccc(-c2cc(=NCCC(=O)O)c3cc(C)ccc3o2)cc1`: the Potency was 0.656 µM (active).

With `O=C(NCC(c1cccnc1)N1CCOCC1)Oc1ccccc1` (stereo not given), the Potency was 16.5 µM (active). As to `Cc1cc(C(=O)Nc2ccccc2)nn1C(C)(C)C`, the Potency is 2.07 µM (active).

For `c1ccc(CN2CCc3nc4ccccc4cc3C2)cc1`, the Potency was 14.7 µM (active). On to `O=C(Oc1ccc2cc(Br)ccc2c1)N1CCCCCC1`, for which the Potency is 4.14 µM (active). `O=C(CSCc1ccccc1)Nc1ccc2c(c1)OCO2`: the Potency is 5.21 µM (active). Regarding `O=c1cc(-c2ccc(O)c(O)c2)oc2cc(O)cc(O)c12`, the Potency is 3.29 µM (active). For the compound `CN(CC(=O)N1CCc2ccccc21)S(=O)(=O)c1cccs1`, the Potency is 5.85 µM (active). In the case of `COc1ccc(-c2n[nH]c(=S)n2-c2ccc3c(c2)OCCO3)cc1OC` it was 16.5 µM (active). In the case of `CCN(CC)C(=O)Oc1ccc2cc(Br)ccc2c1` it was 11.7 µM (active); in that of `CCCCn1c(O)c(/C(C)=N/NC(=O)Nc2ccccc2)c(=O)[nH]c1=O`, 11.7 µM (active); in that of `BrCC1C[n+]2c(SCc3ccccc3)nc3sc4c(c3c2O1)CCCC4` (stereo not given), 16.5 µM (active). For `Cc1ccc(-c2nn(Cc3ccccc3)cc2C=O)cc1`, the Potency was 6.56 µM (active). Consider `COC(=O)C(O)(c1ccc(NC(=O)NC2CCCCC2)cc1)C(F)(F)F` (stereo not given), for which the Potency was 8.26 µM (active). Consider `Cc1cnn(-c2cc(Oc3ccccc3)ncn2)c1`, for which the Potency is 16.5 µM (active). In the case of `Cc1cccc(OCCn2c(=O)oc3ccc(C)cc32)c1` it was 14.7 µM (active). As for `CCCCN1CC(O)=C(c2nc3ccccc3s2)C1=N`, the Potency was 6.56 µM (active). As to `COc1ccccc1N=Nc1c(O)[nH]c(=S)[nH]c1=O`, the Potency was 13.1 µM (active).

As for `Cc1nc2ccc(NC(=O)C3COc4ccccc4O3)cc2s1` (stereo not given), the Potency is 7.36 µM (active).

Consider `Cc1ccc(-c2cc(NC(=O)c3ccccc3)on2)cc1`, for which the Potency was 2.93 µM (active). As for `Nc1nc(SCc2ccc(Cl)cc2Cl)n[nH]1`, the Potency is 14.7 µM (active).

In the case of `CC(C)(C)n1cc(C(=O)c2ccc3ccccc3c2O)cn1`, the Potency is 0.233 µM (active). As for `Cn1cnc2cc(NC(=O)c3ccc(Cl)cc3)ccc21`, the Potency was 1.85 µM (active). Turning to `O=C(c1cc(-c2cccc(Cl)c2)on1)N1CCOCC1`, the Potency is 8.26 µM (active).

`O=c1c2ccccc2nc(Cc2ccccc2)n1-c1ccccc1`: the Potency was 5.85 µM (active).

For `COc1ccc(-c2cc(=NCC(=O)O)c3ccccc3o2)cc1`, the Potency is 3.69 µM (active). Take `Cc1ccc(-c2nc(N3CCOCC3)s[n+]2-c2ccccc2)cc1`: the Potency was 5.21 µM (active).

In the case of `Cn1nnc2cc(NC(=O)Nc3cccc(Cl)c3)ccc21`, the Potency was 1.47 µM (active). In the case of `Cc1ccnc(SCc2nc3ccccc3s2)n1`, the Potency is 7.36 µM (active). Take `Cc1nc2ccc(NC(=O)c3ccc(Cl)s3)cc2s1`: the Potency was 2.93 µM (active). As to `COc1ccc(CCN2CCCC(CN(C)C(=O)c3cc(C)oc3C)C2)cc1` (stereo not given), the Potency was 4.65 µM (active).

With `COc1ccc(CNC(=O)c2ccc(C(C)C)cc2)cc1`, the Potency was 3.29 µM (active).

As to `COc1ccc2nc(NC3=NCCN3)sc2c1`, the Potency was 1.65 µM (active).

As to `c1ccc(-c2nc(N3CCOCC3)s[n+]2-c2ccccc2)cc1`, the Potency was 13.1 µM (active). `CC1CCc2c(sc3nc(CSc4n[nH]c(N)n4)[nH]c(=O)c23)C1` (stereo not given): the Potency is 16.5 µM (active). To `O=c1oc2ccccc2n1CCCOc1ccccc1` belongs 13.1 µM (active); to `O=C(NNc1c(F)c(F)cc(F)c1F)c1cc2ccccc2oc1=O`, 8.26 µM (active).

Turning to `CN(C)C(=O)Oc1ccc2c(c1)O/C(=C\c1ccccc1)C2=O`, the Potency was 4.65 µM (active). Turning to `Cc1nc(Cl)sc1C(=O)Nc1ccc2ccccc2c1`, the Potency is 5.85 µM (active). For `CC(=O)Nc1ccccc1C(=O)OCC(=O)c1ccccc1Cl`, the Potency is 14.7 µM (active).

Regarding `COc1ccc(NC(=O)CCCn2c(=O)oc3ccccc32)cc1Cl`, the Potency was 9.27 µM (active). For `O=C(Nc1nc2c(s1)CCCCCC2)Nc1ccc(F)cc1F`, the Potency was 0.329 µM (active).
